In PubChem BioAssay AID1239 (SRMLSC, 2008):
In all, about 190,000 compounds went through this assay and about 3,100 (1.6%) were called active. This is one part of a sample in which actives are shown more often than they occur. No stated cut-off is given here; in the data, active means fold change above about 3.3; inconclusive means no clear call, values can overlap the other calls; inactive means below that.

Assay: NF-kB upregulation, human neuronal cells – cell-based, HTS, primary screen (AID 1239)
Conditions: NF-kB reporter expression, at 12.5 µM, stronger effect = higher value

| Structure (SMILES) | fold change |
| --- | --- |
| Cc1ccccc1OCCC(=O)Nc1c(C)n(C)n(-c2ccccc2)c1=O | 0.99 (inactive) |
| COc1ccc(/C=C/CN2CCCC(C(=O)c3cc(F)ccc3F)C2)cc1 (stereo not given) | 1.06 (inactive) |
| N#CC1=C(N)Oc2[nH]c(=S)[nH]c(=O)c2C12C(=O)Nc1ccccc12 (stereo not given) | 1.09 (inactive) |
| CCOC(=O)C1(Cc2ccccc2C(F)(F)F)CCN(C(=O)c2cc(C)n(C)n2)CC1 | 1.81 (inactive) |
| CN1CCCC(OC(=O)COc2ccc(Br)cc2)C1 (stereo not given) | 1.11 (inactive) |
| Cc1nn2cc(-c3ccc(Cl)cc3)cnc2c1Br | 4.06 (active) |
| CCOC(=O)c1c(NC(=O)C2CC=CCC2C(=O)O)sc(C)c1CC (stereo not given) | 0.88 (inactive) |
| C/C(=N\Nc1nc2ccccc2[nH]1)c1cccs1 | 5.42 (active) |
| CN(C)CCOc1cccc(Br)c1 | 1.12 (inactive) |
| OCC1(Cc2ccccc2C(F)(F)F)CCN(Cc2cccc3cnccc23)CC1 | 0.85 (inactive) |
| COC(=O)c1nc2ccccc2s1 | 0.91 (inactive) |
| C/C(=N/O)c1ccc(N2C(=O)C3C4C=CC(C3C2=O)C2C3C(=O)N(c5ccc(/C(C)=N/O)cc5)C(=O)C3C42)cc1 (stereo not given) | 1.33 (inactive) |
| Cc1nnc(SCC(=O)N2CCc3ccccc32)n1-c1ccccc1 | 1 (inactive) |
| O=C(CN(c1cccc(Cl)c1)S(=O)(=O)c1ccccc1)NN=C1CCCC1 | 1.17 (inactive) |
| COCCCNC(=S)NCCNc1nc2cc(C)c(C)cc2cc1C#N | 0.77 (inactive) |
| COc1ccccc1N1CC(O)=C(c2nc3ccccc3s2)C1=N | 0.59 (inactive) |
| CNc1nc(Nc2ccc(C)c(Cl)c2)nc(N)c1[N+](=O)[O-] | 5.21 (active) |
| Cc1ccnc(NC(=O)c2ccc(NC(=O)c3ccco3)cc2)c1 | 1.64 (inactive) |
| O=C(NC1CCCC1)c1ccc(Br)s1 | 1.12 (inactive) |
| c1ccc2c(NC3C4CC5CC(C4)CC3C5)nc(N3CCOCC3)nc2c1 (stereo not given) | 0.99 (inactive) |
| CC(C)C1Nc2c(C(=O)O)cccc2C(Nc2ccccc2C(=O)O)C1(C)C (stereo not given) | 1.41 (inactive) |
| Cc1ccccc1Nc1scc(-c2ccc(Br)cc2)[n+]1-c1ccccc1C | 0.87 (inactive) |
| O=c1[nH]n(-c2ccc([N+](=O)[O-])cc2)c(=O)c2ccccc12 | 1 (inactive) |
| CCOC(=O)c1sc2nc(SC)nc(-c3ccccc3)c2c1N | 1.18 (inactive) |
| O=[N+]([O-])c1cc(Br)c(O)c(/C=N/Nc2nc3ccccc3s2)c1 | 0.65 (inactive) |

| Structure (SMILES) | fold change |
| --- | --- |
| CC1CN(CCCOc2ccccc2-c2ccccc2)CC(C)O1 (stereo not given) | 1.16 (inactive) |
| O=C(c1cnn(-c2ccc(Cl)cc2)c1)c1ccccc1O | 6.38 (active) |
| CN1CCN(Cc2nc3c(c(=O)n(C)c(=O)n3C)n2Cc2cccc3ccccc23)CC1 | 3.6 (active) |
| CCn1nc(C)cc1C(=O)N1CCCC(C(=O)c2cccc(OC)c2)C1 (stereo not given) | 1.1 (inactive) |
| Cc1ccc(NC(=O)Nc2ccc3oc(C)nc3c2)cc1 | 5.03 (active) |
| O=C1C2C3C=CC(C3)C2C(=O)N1c1ccc(-c2nc3ccccc3c(=O)o2)cc1 (stereo not given) | 1.08 (inactive) |
| O=C(Nc1ccc2c(c1)OCCO2)c1ccc(Cl)c(S(=O)(=O)N2CCCCC2)c1 | 0.9 (inactive) |
| Cc1cccc(-n2c(O)c(C=Nc3ccccc3N)c(=O)[nH]c2=O)c1 | 4.16 (active) |
| Cc1cccc(NC(=O)Nc2ccc3c(c2)OCO3)n1 | 4.19 (active) |
| CCNc1nc(-c2cc3ccccc3o2)cs1 | 1.19 (inactive) |
| COc1ccc(N2CCN(C(=S)Nc3ccc(S(N)(=O)=O)cc3)CC2)cc1 | 0.85 (inactive) |
| COc1ccc(-c2nnc(SCC(=O)c3cccs3)o2)c(OC)c1 | 5.16 (active) |
| C/C(=N\NC(=O)c1ccccc1C)c1ccc(N2CCOCC2)cc1 | 1.09 (inactive) |
| CC(=O)Nc1cccc(-c2cnc3ccccc3n2)c1 | 2.74 (inactive) |
| COc1ccc(OCCCC(=O)NCCc2ccccc2)cc1 | 1.08 (inactive) |
| CCOC(=O)CSc1nnc(-c2ccc([N+](=O)[O-])cc2)o1 | 1.11 (inactive) |
| O=C(Cc1cccc2ccccc12)Nc1ccc2oc(-c3ccccc3)nc2c1 | 1.24 (inactive) |
| Cc1cc(Br)ccc1NC(=O)C1CCCO1 (stereo not given) | 1.18 (inactive) |
| CC(=O)c1ccccc1NC(=O)CC1(CC(=O)O)CCCCC1 | 1.2 (inactive) |
| CCn1c(SCc2ccc(C)cc2)nnc1-c1nn(-c2ccccc2)ccc1=O | 1.19 (inactive) |
| Cc1ccc(-c2cc(C(=O)N3CCc4ccccc4C3)no2)cc1 | 1.06 (inactive) |
| CCN(CC)c1ccc2oc(=O)c(C)nc2c1 | 0.65 (inactive) |
| C=CCN(C(=O)c1cc(C)cc(C)c1)C1(C(=O)Nc2ccccc2)CCN(C(C)C)CC1 | 0.87 (inactive) |
| COc1cc(/C=N\Nc2ccc([N+](=O)[O-])cn2)ccc1OCC(=O)O | 1.24 (inactive) |
| Cc1ccc(N=Cc2c(O)n(-c3nccs3)c(=O)c3ccccc23)c(C)c1 | 1.01 (inactive) |

| Structure (SMILES) | fold change |
| --- | --- |
| Cc1ccc(N2CCN(C3=NC(=O)/C(=C\c4cccs4)S3)CC2)cc1 | 1.27 (inactive) |
| COc1cc(NC(=O)c2cccs2)ccc1NC(=O)c1ccccc1Cl | 0.87 (inactive) |
| COc1cc(S(=O)(=O)N2CCOCC2)ccc1NC(=O)COc1ccc(N(C)S(=O)(=O)c2ccc(C)cc2)cc1 | 0.76 (inactive) |
| C/C(=N\Nc1ncc(Cl)cc1Cl)c1ccc(S(=O)(=O)NCc2ccco2)cc1 | 1.29 (inactive) |
| O=C(Cc1nn[nH]n1)NCCC1=CCCCC1 | 1.18 (inactive) |
| O=C(Nc1cccc([N+](=O)[O-])c1)c1ccc2c(c1)OCO2 | 1.37 (inactive) |
| O=C(c1ccc2ccccc2n1)N1CCN(c2ccccc2Cl)CC1 | 2.01 (inactive) |
| CC(=O)NC1C(Oc2ccc(C=O)cc2)OC(COC(C)=O)C(OC(C)=O)C1OC(C)=O (stereo not given) | 1.36 (inactive) |
| O=C(c1ccc(N2CCOCC2)c([N+](=O)[O-])c1)N1CCN(S(=O)(=O)c2cccs2)CC1 | 1.15 (inactive) |
| O=C(/C=C/c1ccc2c(c1)OCO2)NCc1cn2cc(Cl)ccc2n1 | 1.09 (inactive) |
| OCC(O)CN(c1ccccc1)c1ccccc1 (stereo not given) | 1.39 (inactive) |
| COc1ccc2[nH]c(=O)c(-c3noc(-c4ccc(F)cc4)n3)cc2c1 | 1.09 (inactive) |
| CCc1ccc(NC2Nc3cc(C)nn3S2)cc1 (stereo not given) | 4.6 (active) |
| O=C(c1ccc(F)cc1)N1CCCC(c2nc(-c3cccs3)no2)C1 (stereo not given) | 0.86 (inactive) |
| CSc1ccc(/C=N\NC(=O)COc2ccc(Cl)cc2Br)cc1 | 1.51 (inactive) |
| CCn1c(/C=C/c2ccc([N+](=O)[O-])o2)nc2ccccc2c1=O | 4.02 (active) |
| CCN(CC)C(=O)c1sc2nc(-c3ccccc3)ccc2c1N | 7.06 (active) |
| O=C(O)c1ccc(NC(=O)c2cccs2)cc1 | 1.13 (inactive) |
| CN(C)c1ccc(C2Nc3ccccc3C(=O)N2NS(=O)(=O)c2ccccc2)cc1 (stereo not given) | 0.87 (inactive) |
| O=C(Nc1ccc(Br)cn1)c1ccc([N+](=O)[O-])cc1Cl | 3.54 (active) |
| CCN(CC(=O)NCc1cccs1)C(=O)c1ccccc1F | 1.01 (inactive) |
| Cc1ccc(NC(=O)c2csc3c2CCCC3)cc1 | 1.12 (inactive) |
| Clc1ccc(-c2nnc(SCc3nc4ccccc4s3)o2)cc1 | 1.18 (inactive) |
| Cc1ccc(S(=O)(=O)/N=C(\N)c2ccc(F)cc2)cc1 | 1.11 (inactive) |
| Cc1nn(C)c(C)c1Sc1ccccc1N | 0.93 (inactive) |

| Structure (SMILES) | fold change |
| --- | --- |
| C/C(=N\OCC(=O)Nc1ccc(Br)cc1)c1cccs1 | 1.23 (inactive) |
| Cc1c(C(=O)Nc2ccccc2)sc2nc3n(c(=O)c12)CCCCC3 | 1.58 (inactive) |
| Cc1csc(SCC(=O)Nc2sccc2C#N)n1 | 5.12 (active) |
| COc1cc(NC(=S)N2CCCC(C)C2)cc(OC)c1OC (stereo not given) | 1.11 (inactive) |
| CC(C)c1ccc(C(=O)NCCCc2ccccc2)cc1 | 4 (active) |
| O=C(Nc1ccc2nccnc2c1)c1ccco1 | 1.46 (inactive) |
| Cc1ccnc(NC(=O)c2ccc(Cl)c([N+](=O)[O-])c2)c1 | 2.09 (inactive) |
| COc1ccc(-c2csc(Nc3ccc(O)cc3)n2)cc1 | 8.49 (active) |
| O=C(CN1CCC(O)(c2ccccc2)CC1)Nc1ccc2c(c1)OCCO2 | 0.97 (inactive) |
| CC(=O)Nc1ccc(CN2CCN(Cc3ccc(F)c(F)c3)C(CCO)C2)cc1 (stereo not given) | 1.18 (inactive) |
| COc1ccc(OC)c(C(=O)CSc2nnc(-c3cccs3)o2)c1 | 1.11 (inactive) |
| O=C(NC1CCCC1)C(c1ccc(N2CCOCC2)cc1)N(C(=O)c1ccco1)c1ccccc1F (stereo not given) | 1.05 (inactive) |
| C=CCn1c(CCNC(=O)c2ccccc2F)nnc1SCC(=O)Nc1ccc(OC)cc1 | 1.12 (inactive) |
| CN(c1ccccc1)c1ccc(/C=c2\s/c(=C(/C#N)C(=O)C(C)(C)C)n(Cc3ccco3)c2=O)cc1 | 1.52 (inactive) |
| Brc1ccc(C2CC(c3ccccc3)=Nc3ccccc3N2)cc1 (stereo not given) | 3.44 (active) |
| COc1ccccc1N1CCN(/N=C\C(Br)=C\c2ccccc2)CC1 | 1.33 (inactive) |
| CCOC(=O)N1CCN(Cc2nc3c(c(=O)n(C)c(=O)n3C)n2Cc2ccccc2)CC1 | 1.26 (inactive) |
| COc1ccccc1-n1ccnc1SCC(=O)NC(C)(C)C | 1.09 (inactive) |
| Cn1cc(/C=C/c2nc3ccccc3c(=O)n2-c2cccc([N+](=O)[O-])c2)c2ccccc21 | 1.02 (inactive) |
| Cn1c(N)c(C(=O)COC(=O)/C=C/c2ccc(OC(F)F)cc2)c(=O)n(C)c1=O | 1.25 (inactive) |
| O=C(NCc1ccccc1)C1CCCN(c2nc3ccsc3c(=O)s2)C1 (stereo not given) | 1.06 (inactive) |
| O=C(Nc1ccc(Br)cn1)c1ccc([N+](=O)[O-])o1 | 4.41 (active) |
| CCn1c(=S)[nH]c2sc3c(c2c1=O)CCCCC3 | 1.2 (inactive) |
| CC(=O)c1sc(NC(=O)c2ccc(C)cc2)nc1C | 3.36 (active) |
| CC1CCN(C(=S)c2cccc(O)c2)CC1 | 1.37 (inactive) |
